{
  "source": "PubChem BioAssay (NCATS)",
  "note": "Records with an inconclusive call do not appear. A number with no mark means an inactive call. The source made the active and inactive calls. Calls follow the shape of the dose curve; as a rule, active = well fitted inhibition curve with a large enough effect; inconclusive = small, poorly fitted or top-dose-only effect; inactive = flat fitted curve, though single readings scatter. % is scaled to controls: 0 for no effect and ±100 for the full control effect; potency is read from the fitted curve at half-maximal effect.",
  "data": [
    {"target": "Dual specificity protein kinase CLK4 (Homo sapiens) (UniProt Q9HAZ1)", "sequence (Q9HAZ1 whole entry, looked up)": "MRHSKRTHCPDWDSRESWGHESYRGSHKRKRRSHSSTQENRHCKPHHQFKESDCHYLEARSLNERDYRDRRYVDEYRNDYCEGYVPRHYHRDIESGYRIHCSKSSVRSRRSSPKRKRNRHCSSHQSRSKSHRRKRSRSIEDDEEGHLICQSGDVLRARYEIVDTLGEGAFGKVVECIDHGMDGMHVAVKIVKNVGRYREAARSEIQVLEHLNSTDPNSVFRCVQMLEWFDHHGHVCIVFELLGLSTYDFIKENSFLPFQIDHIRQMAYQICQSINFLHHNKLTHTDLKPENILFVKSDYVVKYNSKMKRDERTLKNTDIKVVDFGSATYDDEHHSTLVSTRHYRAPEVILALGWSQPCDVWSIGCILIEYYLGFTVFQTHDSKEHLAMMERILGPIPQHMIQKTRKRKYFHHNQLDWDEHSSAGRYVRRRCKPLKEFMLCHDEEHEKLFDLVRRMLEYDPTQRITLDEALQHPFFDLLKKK", "experiment": "qHTS Assay for Inhibitors of CDC-like Kinase 4 (ADP-FP Assay) (AID 1795); also: nearly all actives have a fitted effect of over 60% in size;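 as to activity change, negative = inhibition: recombinant human CLK4 phosphorylating RS repeat peptide at 1 µM ATP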", "settings": "Transcreener ADP fluorescence polarization; series mostly up to 50 µM; activity change, negative = inhibition: at the top concentration", "method": "NIH Molecular Libraries Probe Production Centers Network [MLPCN] NIH Chemical Genomics Center [NCGC] MLPCN Grant: 1R03MH084827-01 Assay Submitter (PI): Tom Misteli NCGC Assay Overview: Clk4 (Invitrogen cat # PV3839) was assayed using ATP and the RS repeat peptide (AnaSpec cat # 61722) as substrates using Transcreener (trade mark), a competitive fluorescence polarization (FP) assay. For the present assay, we used the Orange TranscreenerTM ADP2 (BellBrooks Labs, Madison, Wis) detection system to monitor ADP production in the kinase reaction. […] This allows the ADP tracer to freely rotate leading to a decrease in the observed FP value. The amount of ADP produced can then be calculated using a calibration curve. The positive control for the assay was TG003 (Sigma-Aldrich, cat # 300801-52-9) which is a Clk4 inhibitor [2].\nNCGC Assay Protocol Summary: Two uL/well of substrate-buffer solution (100 uM RS peptide, 1 uM ATP, 25 mM Tris pH7.5, 10 mM MgCl2, 0.5 mM EGTA, 2.5 mM DTT, 0.01% Triton X-100 final concentration) was dispensed into 1,536-well assay plates (Greiner, solid black medium-binding plates) with Aurora Discovery BioRAPTR Flying Reagent Dispenser (FRD; Beckton-Dickenson). Using a Kalypsys pin tool equipped with a 1,536-pin tool, 23 nL of compound solution was transferred to the assay plate. Two uL/well Clk4-buffer solution (6.25 nM Clk4, 25 mM Tris pH 7.5, 10 mM MgCl2, 0.5 mM EGTA, 2.5 mM DTT, 0.01% Triton X-100, final concentration) was then added using the FRD yielding a total kinase reaction volume of 4 uL/ well. Then 4 uL/well of detection mixture (4 nM orange fluorescent tracer, 1 ug/mL ADP antibody, final concentration) was then added after an hour and the polarization signal was measured using the EnVision plate reader (PerkinElmer, Waltham, MA) after 30 min of room temperature incubation using the following filters and program settings: BODIPY TMR FP dual Enh mirror (barcode 682); BODIPY-TMR 531 (barcode 105) excitation; BODIPY-TMR FP P/S polarized 595 nm filters (barcodes 210 and 211, respectively); 100% light; 150 flashes; 1.35 G-factor; Detector gains were 685 for the 1st detector; 630 for the 2nd detector.", "units": {"activity change, negative = inhibition": "%"}, "values": [
      {"smiles": "CN1CCN(c2ncc3nc(CCc4ccccc4)c(=O)n(C4CC4)c3n2)CC1", "activity change, negative = inhibition": 4.47},
      {"smiles": "CN(C)c1ncc2nc(-c3ccccc3)c(=O)n(-c3ccccc3)c2n1", "activity change, negative = inhibition": 2.45},
      {"smiles": "Cn1c(=O)c(-c2cccc(C#N)c2)nc2cnc(Oc3ccccc3)nc21", "activity change, negative = inhibition": 11.9},
      {"smiles": "c1ccc(CNc2ncnc3ccc(-c4cccnc4)cc23)cc1", "Potency": "2240 nM (active)"},
      {"smiles": "CN(C)c1ncc2nc(-c3cccs3)c(=O)n(CCC#N)c2n1", "activity change, negative = inhibition": 3.91},
      {"smiles": "COc1cccc(Nc2ncc3nc(C)c(=O)n(C)c3n2)c1", "activity change, negative = inhibition": -8.81},
      {"smiles": "O=c1c(-c2cc(F)cc(F)c2)nc2cnc(N3CCNCC3)nc2n1C1CC1", "activity change, negative = inhibition": -5.59},
      {"smiles": "Cn1cc(-c2nc3cnc(Oc4ccccc4)nc3n(C3CC3)c2=O)c2ccccc21", "activity change, negative = inhibition": 11.4},
      {"smiles": "CN1CCN(c2ncnc3ccc(-c4ccc(C(=O)N(C)C)cc4)cc23)CC1", "activity change, negative = inhibition": -17.6},
      {"smiles": "CN1CCN(c2ncc3ncc(=O)n(CCC#N)c3n2)CC1", "activity change, negative = inhibition": 5.5},
      {"smiles": "Cc1ccccc1-c1cncnc1NCc1ccccc1", "activity change, negative = inhibition": 6.28},
      {"smiles": "c1cncc(CNc2ccnc(-c3ccc4c(c3)OCO4)n2)c1", "Potency": "44.7 nM (active)"},
      {"smiles": "O=c1cnc2cnc(N3CCNCC3)nc2n1Cc1ccc(F)cc1", "activity change, negative = inhibition": 1.59},
      {"smiles": "COCCNc1ncncc1-c1c(C)noc1C", "activity change, negative = inhibition": 5.21},
      {"smiles": "CCNc1ncc2nc(C)c(=O)n(Cc3ccc(F)cc3)c2n1", "activity change, negative = inhibition": -1.2},
      {"smiles": "COc1ccc(-n2c(=O)c(-c3ccc(Cl)cc3)nc3cnc(N4CCNCC4)nc32)cc1", "activity change, negative = inhibition": 11.6},
      {"smiles": "COc1ccc(-n2c(=O)c(-c3cccs3)nc3cnc(N(C)C)nc32)cc1", "activity change, negative = inhibition": 5.28},
      {"smiles": "Cn1c(=O)c(-c2cc(F)cc(F)c2)nc2cnc(N3CCOCC3)nc21", "activity change, negative = inhibition": 8.29},
      {"smiles": "Cc1cnc(CNc2ccnc(-c3ccccc3CN(C)C)n2)cn1", "activity change, negative = inhibition": 6.58},
      {"smiles": "COc1ccc(Oc2ncc3nc(C)c(=O)n(C[C@H]4CCCO4)c3n2)cc1", "activity change, negative = inhibition": 2.53},
      {"smiles": "CN1CCN(c2ncc3nc(-c4cccc(C#N)c4)c(=O)n(Cc4ccc(F)cc4)c3n2)CC1", "activity change, negative = inhibition": 8.05},
      {"smiles": "CN(C)Cc1ccccc1-c1nc(NC2CCNCC2)c2ccccc2n1", "activity change, negative = inhibition": 4.82},
      {"smiles": "FC(F)(F)c1ccccc1-c1ccc2ncnc(NCc3cccnc3)c2c1", "activity change, negative = inhibition": -19.5},
      {"smiles": "COc1cccc(-c2cncnc2NC2CCNCC2)c1", "activity change, negative = inhibition": 1.76},
      {"smiles": "Cc1nc2cnc(N3CCOCC3)nc2n(C[C@H]2CCCO2)c1=O", "activity change, negative = inhibition": 1.59},
      {"smiles": "FC(F)(F)c1ccccc1-c1nccc(N2CCNCC2)n1", "activity change, negative = inhibition": 7.26},
      {"smiles": "CN(Cc1ccco1)c1ncnc2ccc(-c3ccoc3)cc12", "Potency": "50.1 nM (active)"},
      {"smiles": "COc1ccc(-c2nc3cnc(N4CCN(C)CC4)nc3n(-c3ccc(OC)cc3)c2=O)cc1", "activity change, negative = inhibition": 8.45},
      {"smiles": "O=c1c(CCc2ccccc2)nc2cncnc2n1Cc1ccc(F)cc1", "activity change, negative = inhibition": 9.88},
      {"smiles": "COCCNc1cc(-c2c(C)noc2C)ncn1", "activity change, negative = inhibition": -13.5},
      {"smiles": "CN(C)Cc1ccccc1-c1cc(N(C)Cc2ccco2)ncn1", "activity change, negative = inhibition": 2.22},
      {"smiles": "COc1ccc(Oc2ncc3nc(CCc4ccccc4)c(=O)n(C[C@H]4CCCO4)c3n2)cc1", "activity change, negative = inhibition": 4.82},
      {"smiles": "CNc1cc(-c2c(C)noc2C)ncn1", "activity change, negative = inhibition": -14.5},
      {"smiles": "COCCNc1ncnc2ccc(-c3cccnc3)cc12", "Potency": "10000 nM (active)"},
      {"smiles": "O=c1c(-c2ccc(F)cc2)nc2cnc(N3CCNCC3)nc2n1Cc1ccc(F)cc1", "activity change, negative = inhibition": 3.98},
      {"smiles": "CCNc1ncc2nc(-c3cc(F)cc(F)c3)c(=O)n(C[C@H]3CCCO3)c2n1", "activity change, negative = inhibition": 3.91},
      {"smiles": "COCCn1c(=O)cnc2cnc(OC)nc21", "activity change, negative = inhibition": 5.05},
      {"smiles": "N#CCCn1c(=O)c(-c2ccc(F)cc2)nc2cnc(N3CCOCC3)nc21", "activity change, negative = inhibition": 9.19},
      {"smiles": "CN(Cc1ccco1)c1cc(-c2ccoc2)ncn1", "activity change, negative = inhibition": 35.5},
      {"smiles": "CN(C)c1ncc2nc(-c3ccccc3)c(=O)n(Cc3ccc(F)cc3)c2n1", "activity change, negative = inhibition": 4.39}
    ]}
  ]
}
